Screening data as filed in PubChem BioAssay.
The list is not random: actives were taken first. Their share in the collection is about 1.5%.
Measles CPE: protection of cells from measles virus; Measles virus-infected cells, CPE protection, absorbance; protection (pct of control), % at 4 µM; actives 1.5% (n = 140,000); AID 841; in the data active = protection mostly above about 24%, no sharp cut-off; inactive = mostly below about 26%
cytoskel mod: cytoskeleton assembly modification. actives 0.18% (n = 91,000). AID 836. inhibition, % at 2 µM. HUVEC TNFa F-actin phalloidin imaging, high content;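 active = inhibition above the batch mean plus 3 SD and confirmed as a hit by visual image inspection, cut at about 30% in these data, passing the limit was not always enough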
Numbers stand for hits; i = inactive; nt = no result given.

SMILES	Measles CPE	cytoskel mod
COc1cc(C2NC(=S)NC(O)(C(F)(F)F)C2C(=O)c2cccs2)cc(OC)c1O (stereo unspecified)	31.6	nt
COc1ccc(CCNC(=O)Cn2nc([N+](=O)[O-])c(Br)c2C)cc1OC	i	nt
CC(C)[C@H](NC(=O)c1ccccc1)C(=O)OCC(=O)N1CC(=O)Nc2ccccc21	i	nt
COc1ccc(-c2n[nH]c(=S)n2-c2ccc3c(c2)OCCO3)cc1	i	nt
CCc1cccc(C)c1NC(=O)CNCc1ccccc1	i	nt
CCn1cc(C(=O)NC2CCC(C)CC2)c(=O)c2cc(S(=O)(=O)N3CCCCC3)ccc21 (stereo unspecified)	91	i
N#Cc1c(N)nc2c(c1-c1ccncc1)CCCCC2	i	i
O=C(COC(=O)C1(c2cccc(F)c2)CCCC1)NCc1ccc2c(c1)OCO2	i	nt
Cc1oc2c(CN3CCCC3)c(O)ccc2c(=O)c1Oc1ccccc1Br	19	i
O=C(CCCCn1c(=O)c2ccccc2n(CC(=O)NC2CCCC2)c1=O)NC1CCCC1	87.6	i
CCCCNc1nc2ccccc2[nH]1	i	i
O=C(CCCCn1c(=O)[nH]c2ccccc2c1=O)N1CCN(c2cccc(C(F)(F)F)c2)CC1	i	i
CCOC(=O)N1CCC(N2Cc3cccc(C(=O)NC(C)c4ccc5c(c4)OCCO5)c3C2=O)CC1 (stereo unspecified)	i	i
CCn1nc(CC(=O)Nc2nnc(CC(=O)N3CCOCC3)s2)c2ccccc2c1=O	28	i
CCCCN1C(=O)C(O)(CC(=O)c2c(C)n[nH]c2C)c2cc(Br)ccc21 (stereo unspecified)	73	i
CCCCCc1cc(O)c2c(C)cc(=O)oc2c1	63	i
Cc1ccccc1/C=C/c1nc2ccccc2c(=O)n1CCc1ccccc1	i	nt
O=C1C2CC=CCC2C(=O)N1c1n[nH]c(-c2ccccc2)n1 (stereo unspecified)	i	i
COc1ccccc1NC(=O)c1ccc(-n2cccn2)nc1	i	i
CCOc1ccc(Br)cc1S(=O)(=O)Nc1ccccc1N1CCOCC1	i	i
COc1ccc(N2CCN(c3c(S(=O)(=O)c4ccccc4)cnc4ccc(OC)cc34)CC2)cc1	23	nt
CC1CCN(c2cc(C#N)c(C#N)cc2[N+](=O)[O-])CC1	i	i
Cc1ccc(S(=O)(=O)N(CC(=O)NC2CCCC2)c2cccc(C)c2)cc1	i	nt
COc1ccc(C(=O)CSc2nnc(CCc3ccccc3)n2-c2ccccc2)cc1	25	i
COc1ccc(CCNC(=O)CSc2nc3c(c(=O)n(C)c(=O)n3C)n2C)cc1OC	i	i
SMILES	Measles CPE	cytoskel mod
CCc1ccc(NC(=O)C(C)OC(=O)CCC(=O)c2cccs2)cc1 (stereo unspecified)	i	nt
CCCCSc1nnc(-c2ccccc2)c2ccccc12	i	nt
O=C(/C=C1\NCC2c3ccccc3CCN2C1=O)c1ccccc1 (stereo unspecified)	i	i
Cc1cc(-c2csc(NC(=O)c3ccc(C#N)cc3)n2)c(C)n1Cc1ccccc1	i	nt
CCCN1C(=O)c2ccc(C(=O)Nc3nccs3)cc2C1=O	i	i
CN(C)c1nc(Oc2ccc(=O)[nH]n2)nc(N2CCOCC2)n1	i	i
COc1ccc(NS(=O)(=O)c2cc(OCC(N)=O)c(C)cc2Cl)cc1	i	nt
Cc1c(NC(=O)c2c(F)cccc2F)c(=O)n(-c2ccccc2)n1C	i	i
O=C(NC1CCCCC1)c1sc(N2CCOCC2)nc1-c1ccccc1	i	nt
Cc1c(NS(=O)(=O)N2CCCC2)c(=O)n(-c2ccccc2)n1C	nt	i
COc1ccc(C(NC(=O)CNC(C)=O)C(=O)Nc2ccc3c(c2)OCCO3)cc1 (stereo unspecified)	i	nt
COc1ccc(OC)c(C2=NOC(C(=O)N3CCCc4ccccc43)C2)c1 (stereo unspecified)	52	i
CC(NC(=O)Cc1ccccc1)c1cc2c(cc1Br)OCCCO2 (stereo unspecified)	i	nt
COc1cc(COCC(O)CN2CCOCC2)cc(OC)c1OC (stereo unspecified)	32	i
CCN1CCN(C(=O)C2(NC(=O)Nc3ccccc3Cl)CCCCC2)CC1	49	i
CNC(=O)/C=C1\NC(C)(C)Cc2c1ccc1ccccc21	i	i
CC(=O)Nc1ccc(SCC(=O)c2cc(C)n(C)c2C)cc1	46.2	i
Cc1cc(C)cc(N2C(=O)CN(Cc3sccc3C)C2=S)c1	46	nt
COC(=O)CCCCCNc1ccc(C(=O)OC)cc1N	30	i
COc1ccc(/C=N/NC(=O)c2nn(-c3ccccc3)c(=O)c3c(N)scc23)cc1	50.6	i
CCCN(CC1CC1)C(=S)Nc1ccc(Oc2ccccc2)cc1	i	nt
COc1ccc(S(=O)(=O)Nc2cc(C)cc(C)n2)c2ccccc12	i	i
COc1ccc(N2CCN(C(=O)CN(c3ccccc3)S(C)(=O)=O)CC2)cc1	i	i
CC(=O)Nc1ccc(SCC(=O)c2cc(C)n(CC(F)(F)F)c2C)cc1	i	i
Cc1cc(OCC(=O)O/N=C(\N)c2ccccc2)ccc1Cl	i	nt
CC1CCCN(C(=O)CSc2cnc3ccccc3n2)C1 (stereo unspecified)	i	i
CCN1CCN(c2cc3c(nn2)Oc2ccccc2N3C)CC1	i	nt
Cn1cnnc1Sc1ccc(C(=O)NCCC(c2ccccc2)c2ccccc2)cc1[N+](=O)[O-]	i	nt
